GLD-1 RNA inh: GLD-1-TGE RNA interaction inhibition (C. elegans); purified GLD-1 + fluorescein TGE RNA, fluorescence polarization; inhibition, % at 5.96 µM; Q17339; 320,000 compounds, 0.44% hits;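 active = percent inhibition above a per-plate cutoff, the plate mean of test compounds plus 3 SD, cut at about 30% in these data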;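 note: 0% = DMSO wells with GLD-1 and probe and 100% = wells lacking GLD-1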
MEX-5 binding: C. elegans MEX-5 TCR-2 RNA binding activity; Q9XUB2; MEX-5/FITC-TCR2 RNA binding, fluorescence polarization; active compounds read low; activity score (negative = inhibition of binding), % at 10 µM; 300,000 compounds, 0.38% hits; AID 1832;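 active = inhibition past about -25% in most replicates, and total fluorescence under double the plate's negative control median, limit read from the data; inconclusive = replicates evenly split on the limit, or fluorescence at least double controls; inactive = too little inhibition in most replicates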;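 note: 0% = DMSO and -100% = 5 µM competing unlabeled TCR2 RNA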
Target sequence (Q9XUB2 whole entry, looked up): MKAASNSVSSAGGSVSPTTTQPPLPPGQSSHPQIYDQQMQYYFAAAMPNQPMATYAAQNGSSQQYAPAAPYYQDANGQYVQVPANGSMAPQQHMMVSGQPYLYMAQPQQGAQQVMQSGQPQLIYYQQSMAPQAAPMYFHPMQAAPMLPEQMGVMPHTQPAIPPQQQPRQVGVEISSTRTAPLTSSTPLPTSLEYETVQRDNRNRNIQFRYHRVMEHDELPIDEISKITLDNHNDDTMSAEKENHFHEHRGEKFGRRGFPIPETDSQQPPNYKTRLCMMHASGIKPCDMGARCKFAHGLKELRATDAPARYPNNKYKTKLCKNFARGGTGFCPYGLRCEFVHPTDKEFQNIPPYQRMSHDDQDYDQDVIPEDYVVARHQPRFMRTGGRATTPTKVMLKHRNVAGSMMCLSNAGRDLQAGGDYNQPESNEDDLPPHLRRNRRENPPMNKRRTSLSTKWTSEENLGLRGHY
BCLXL inh: Bcl-xL (human) inhibition; inhibition, % at 10.9 µM; 320,000 compounds, 0.7% hits; GST-Bcl-xL / FITC-Bim BH3 peptide fluorescence polarization;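 active = inhibition above the mean of all tested compounds plus 3 SD, cutoff set per campaign, cut at about 30% in these data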;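 note: 0% = DMSO wells and 100% = unlabeled Bim-BH3 peptide competitor; inhibitors lower millipolarization by displacing the labeled peptide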
Target sequence (Q07817 whole entry, looked up): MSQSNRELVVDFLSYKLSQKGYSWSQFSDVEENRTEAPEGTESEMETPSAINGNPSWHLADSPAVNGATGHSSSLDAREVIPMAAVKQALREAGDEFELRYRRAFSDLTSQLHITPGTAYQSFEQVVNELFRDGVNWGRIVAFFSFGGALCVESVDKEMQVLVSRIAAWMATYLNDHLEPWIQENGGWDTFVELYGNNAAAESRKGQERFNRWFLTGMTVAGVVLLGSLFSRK
EBV gp42 inh: blocks Epstein-Barr virus glycoprotein 42 binding | Q1HVG2 | Fluorescence polarization binding assay, mP read-out | inhibition, % (tested at 21.74 µM) | 220,000 compounds, 0.42% hits; in the data active = inhibition above about 50%
eLon inh: inhibitors of E. coli Lon protease | P0A9M0 | purified E. coli Lon protease, fluorescence polarization | inhibition, % at 7.94 µM | 360,000 compounds, 0.42% hits; in the data active = inhibition above about 13%, passing the limit was not always enough;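 note: 0% = enzyme with probe and DMSO and 100% = no enzyme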
MCL1 BIM primary: inhibitors of human MCL1 binding to BIM-BH3 peptide | inhibition, % at 10.9 µM | Q07820 | 320,000 compounds, 0.68% hits | GST-MCL1 / FITC-Bim-BH3 fluorescence polarization;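 active = inhibition above the mean inhibition of all tested compounds plus 3 SD, set per campaign, cut at about 40% in these data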;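 note: 0% = DMSO wells and 100% = unlabeled Bim-BH3 peptide control; higher means more loss of mP so more displacement of Bim peptide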
BCLXL inh confirm: Bcl-xL (human) inhibition, MCL1 counter-screen confirmation. shares compounds with MCL1 BIM primary. GST-Bcl-xL / FITC-Bim BH3 peptide FP binding. inhibition, % at 10.9 µM. 1,700 compounds, 54% hits;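 active = inhibition above a cutoff equal to the mean inhibition of all tested compounds plus 3 SD, cut at about 30% in these data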;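 note: 0% = DMSO wells and 100% = unlabeled Bim BH3 control peptide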
MCL1 BIM confirm: confirmation of human MCL1 and BIM-BH3 interaction inhibitors; 1,700 compounds, 61% hits; shares compounds with MCL1 BIM primary; inhibition, % at 10.9 µM; GST-MCL1 / FITC-Bim-BH3 fluorescence polarization; AID 2168;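 active = inhibition above the average of all tested compounds plus 3 SD, cut at about 40% in these data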;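 note: 0% = DMSO wells and 100% = unlabeled Bim-BH3 control peptide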
An asterisk follows results filed as active; ? = inconclusive; . = no result given; + = active, no number. The list is not random: actives were taken first. Their share in the collection is about 1.5%.

SMILES | GLD-1 RNA inh | MEX-5 binding | BCLXL inh | EBV gp42 inh | eLon inh | MCL1 BIM primary | BCLXL inh confirm | MCL1 BIM confirm
CCN(C(=O)CSc1nc(N)cc(N)n1)C1CCS(=O)(=O)C1 (configuration not stated) | -2.4 | -3.4 | 5.2 | . | 4.9 | 9.6 | . | .
Cn1c(=O)c(=O)n(C)c2cc(S(=O)(=O)CCC(=O)NCc3ccccc3)ccc21 | 0.9 | 2.3 | 1.1 | . | 2.8 | 1.9 | . | .
O=S(=O)(c1cccs1)N1CN(Cc2ccco2)c2nc3ccccc3nc21 | 140.5* | -5.6 | 156.4* | 11.9 | 9.8 | 172.0* | 24.5 | 24.4
CC[n+]1c(/C=C/c2ccc(OC)c(OC)c2)ccc2ccccc21 | -107.3 | 8.6 | -11.4 | . | -26.3 | -18.8 | . | .
CCCCCCn1c(=O)[nH]c2nc3cc(N)ccc3nc2c1=O | 187.3* | -48.7* | 187.1* | 148.5* | . | + | 171.2* | 197.9*
COCCn1c(C)cc(/C=C2/NC(=O)N(c3cccc(Cl)c3)C2=O)c1C | 2.0 | 0.6 | 15.5 | -13.4 | -3.1 | 8.3 | . | .
Cc1ccc(S(=O)(=O)N2CCN(C(=O)CCc3c[nH]c4ccccc34)CC2)c(C)c1 | 3.3 | . | -5.1 | . | 8.4 | -18.8 | . | .
Cc1cc(OCC(=O)OCC(=O)NC2CCS(=O)(=O)C2)ccc1Cl (configuration not stated) | . | . | . | . | -15.3 | . | . | .
Nc1c(NCc2ccccc2F)c(=O)[nH]c(=O)n1Cc1ccccc1 | 93.1* | -8.5 | 86.5* | 10.2 | 2.5 | 97.2* | 23.0 | 29.3
N#Cc1cc(Oc2cccc3cccnc23)c(-n2nnc3ccccc32)cc1C#N | 44.5* | -3.4 | 142.9* | 11.8 | 13.1 | 139.0* | 17.2 | 24.7
O=C1Cc2cccc(=O)c(O)c2C(=O)O1 | . | . | . | . | -3.3 | . | . | .
O=C1NC(=O)[C@@H]2C3c4ccccc4C=CN3[C@H](C(=O)c3cccs3)[C@H]12 (some centres not stated) | 101.5* | -53.2* | 122.6* | 88.4* | . | 124.3* | 61.2* | 87.3*
Cc1oc(C(N)=O)nc1-c1ccccc1 | 2.2 | 0.7 | 9.2 | -2.8 | 8.6 | 47.9* | 6.3 | 11.2
CC(=O)OCC1=C(C(=O)O)N2C(=O)C(NC(=O)CCn3nc(C)c(Cl)c3C)C2SC1 (configuration not stated) | -3.8 | -3.5 | 6.0 | -7.3 | -3.1 | 5.7 | . | .
CCOC(=O)c1ccccc1NC(=O)Cc1ccc(S(=O)(=O)N2CCCC2)s1 | 7.5 | . | . | . | -2.3 | . | . | .
CN(C)CCCNCC(=O)c1c(-c2ccccc2)n(C)c2ccccc12 | -0.7 | 0.7 | 3.2 | . | -25.8 | 3.4 | . | .
CCC1=NN2C(=N)/C(=C\c3cccn3-c3ccc(Cl)cc3)C(=O)N=C2S1 | 0.8 | 5.9 | 2.0 | 12.3 | -0.8 | -3.0 | . | .
CNc1ccc(Br)cc(C(=O)/C=C/c2ccc3c(c2)OCO3)c1=O | 14.8 | -3.3 | 27.3 | 25.9 | -14.6 | 49.5* | -4.0 | -19.5
Fc1ccc(-n2nnc(-c3ccccc3Br)n2)cc1 | 3.9 | 1.6 | 9.6 | . | -2.5 | + | 5.9 | 8.1
COc1cc2c3nnc(-c4ccc(F)cc4)c-3cn(Cc3cccc(F)c3)c2cc1OC | -4.5 | ? | 76.5* | -27.6 | -9.1 | 85.0* | 82.2* | 87.3*
CC(=O)OCC1=C(C(=O)O)N2C(=O)C(NC(=O)c3ccc(COc4c(C)cccc4Cl)o3)C2SC1 (configuration not stated) | -2.9 | 2.9 | 24.6 | -5.8 | -0.9 | 43.0* | 17.1 | 51.0*
O=C(O)CN1C(=O)/C(=C\C(Br)=C\c2ccccc2)SC1=S | -0.5 | -4.8 | 25.4 | . | -35.8 | 43.4* | 32.7* | 46.5*
Cc1nnc(SCC(=O)Nc2sccc2C#N)s1 | 8.4 | 1.0 | 28.5 | . | -5.7 | 53.2* | 20.5 | 22.5
COC(=O)c1cc(O)cc(OC)c1Oc1cc(C)cc(O)c1C(=O)O | 5.8 | . | 21.4 | -5.6 | 2.5 | 73.5* | 19.7 | 75.5*
CC1CC(C)CN(C(=O)COC(=O)c2ccc3c(c2)OCO3)C1 (configuration not stated) | 4.7 | . | 2.0 | . | -6.9 | 46.2* | -1.2 | 6.5
SMILES | GLD-1 RNA inh | MEX-5 binding | BCLXL inh | EBV gp42 inh | eLon inh | MCL1 BIM primary | BCLXL inh confirm | MCL1 BIM confirm
CCOC(=O)[C@@H]1[C@H]2COc3ccc(Br)cc3[C@@H]2N2C(=O)N(c3ccc(OC)cc3)C(=O)[C@@]12C | 2.5 | . | . | . | -9.8 | . | . | .
CC(C)C1Cc2c(C#N)c(N)sc(=S)c2CO1 (configuration not stated) | 65.9* | 2.0 | 66.8* | 20.4 | 1.0 | 63.8* | 22.9 | 16.6
COc1cccc(C(=O)OCC(=O)Nc2sc3c(c2C(N)=O)CCC3)c1O | -5.2 | . | 21.3 | . | -17.4 | 50.3* | 24.2 | 44.8*
Cc1ccc(C)c(S(=O)(=O)Nc2ccc3oc(C)c(C(=O)O)c3c2)c1 | 0.8 | 1.3 | 12.3 | . | -14.4 | 41.6* | 21.5 | 59.9*
Cc1cccc(-n2c(O)c(C=Nc3ccc4c(c3)OCO4)c3ccccc3c2=O)n1 | -61.7 | -36.5* | 26.2 | -77.5 | -1.4 | 40.4* | 0.1 | -16.1
N#Cc1ccccc1CN1C(=O)S/C(=C/c2cccn2-c2ccc(C(=O)O)cc2)C1=O | 1.0 | 0.9 | 3.3 | -1.4 | -10.8 | 19.9 | . | .
O=c1[nH]cnc2sc3c(c12)CN(Cc1ccccc1)CC3 | -9.4 | 1.3 | 72.7* | . | 10.1 | 57.9* | 21.9 | 17.3
Cc1cc(C)cc(NC(=O)COC(=O)CC2CCCC2)c1 | 0.7 | . | 3.9 | . | 4.2 | 6.6 | . | .
COc1ccc([N+](=O)[O-])cc1NC(=S)NC(C)=O | -5.3 | -1.1 | 3.4 | -8.2 | 1.5 | 0.1 | . | .
COCCCNC(=O)/C(C#N)=C/c1c(N2CCN(c3cccc(Cl)c3)CC2)nc2c(C)cccn2c1=O | -6.1 | 0.7 | 9.7 | . | 2.4 | 7.4 | . | .
COC(=O)c1c(Cl)c2n3ccccc3c(C)c(-c3ccccc3)c-2c1C(=O)OC | 178.6* | -40.6* | 171.6* | 97.3* | 19.8 | + | 37.5* | 34.8
O=C(Nc1ccccc1)C1CCOC1=O (configuration not stated) | -9.3 | 2.1 | -5.4 | . | -11.5 | -13.1 | . | .
Nc1nc(SCC(=O)O)[nH]c(=O)c1NC(=O)c1ccco1 | 28.4 | -2.5 | 40.9* | . | -7.0 | 54.7* | 3.0 | 2.8
CCN1CCN(c2cc(N3CCN(C(=O)c4ccco4)CC3)c3c4c(onc24)-c2ccccc2C3=O)CC1 | 18.6 | 5.7 | 91.7* | . | 9.5 | 102.8* | 52.1* | 19.8
Cc1c(C(=O)O)sc2nc(-c3cccs3)cc(C(F)(F)F)c12 | 0.9 | -1.5 | 8.2 | . | 2.6 | 4.3 | . | .

High-throughput results (PubChem BioAssay)
